# PMC7862700, “An all-to-all approach to the identification of sequence-specific readers for epigenetic DNA modifications on cytosine”
# Columns and labels:
# Assay in all cases: DAPPL (digital affinity profiling via proximity ligation, sequencing); 10 mM Tris-HCl pH 7.5, 50 mM NaCl, 1 mM DTT, 4% glycerol, room temperature, 30 min; GST-TFs on glutathione beads, 16-mer random dsDNA library, 0.1% formaldehyde crosslink after washing; high values mean tight binding
# [1] = biological target: T1, FLI1 (Homo sapiens, UniProt Q01543 1-452); settings: protein: recombinant; tags: N-terminal GST; dsDNA, one strand shown
# T1 sequence: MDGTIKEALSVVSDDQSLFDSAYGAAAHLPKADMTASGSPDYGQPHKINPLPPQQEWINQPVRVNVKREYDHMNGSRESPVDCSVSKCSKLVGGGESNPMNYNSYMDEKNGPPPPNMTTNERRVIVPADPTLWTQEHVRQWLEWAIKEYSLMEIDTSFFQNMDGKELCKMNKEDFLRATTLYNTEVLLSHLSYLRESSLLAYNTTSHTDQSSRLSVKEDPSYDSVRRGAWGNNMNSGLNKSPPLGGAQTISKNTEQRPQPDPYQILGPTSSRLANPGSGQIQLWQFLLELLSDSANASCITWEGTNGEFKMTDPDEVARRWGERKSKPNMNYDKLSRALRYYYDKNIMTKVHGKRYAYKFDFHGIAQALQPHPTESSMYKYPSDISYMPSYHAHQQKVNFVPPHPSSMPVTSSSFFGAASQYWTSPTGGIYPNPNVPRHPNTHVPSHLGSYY
# Summary of the method: (§1)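 Each value of binding signal is a hexamer's read frequency for a factor divided by the same hexamer's frequency in the tag-only sample. Barcoded, bead-captured GST fusions of human transcription factors made in yeast were pooled with that sample and incubated with 200 nmole of a random double-stranded 16-mer DNA library in Tris/NaCl/DTT/glycerol buffer at room temperature for 30 min. Washing, 0.1% formaldehyde crosslinking, proximity ligation, PCR and Illumina NextSeq500 sequencing followed.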
# [2] = biological target: T2, ELK1 (Homo sapiens, UniProt P19419 1-428); settings: protein: recombinant; tags: N-terminal GST; dsDNA, one strand shown
# T2 sequence: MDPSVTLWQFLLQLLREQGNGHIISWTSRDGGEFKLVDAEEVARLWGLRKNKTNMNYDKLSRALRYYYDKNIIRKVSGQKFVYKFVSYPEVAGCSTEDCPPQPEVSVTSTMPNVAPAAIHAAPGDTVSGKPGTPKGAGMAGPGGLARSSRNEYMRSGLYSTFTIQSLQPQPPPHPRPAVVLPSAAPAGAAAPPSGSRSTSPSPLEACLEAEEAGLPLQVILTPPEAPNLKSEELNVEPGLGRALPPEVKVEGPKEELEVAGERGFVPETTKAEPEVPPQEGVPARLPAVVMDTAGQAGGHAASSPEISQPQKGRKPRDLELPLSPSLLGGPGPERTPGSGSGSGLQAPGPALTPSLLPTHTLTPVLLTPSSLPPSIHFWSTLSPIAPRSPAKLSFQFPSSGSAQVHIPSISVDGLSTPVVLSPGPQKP
# Summary of the method: as §1
# [3] = biological target: T3, GABPA (Homo sapiens, UniProt Q06546 1-454); settings: protein: recombinant; tags: N-terminal GST; dsDNA, one strand shown
# T3 sequence: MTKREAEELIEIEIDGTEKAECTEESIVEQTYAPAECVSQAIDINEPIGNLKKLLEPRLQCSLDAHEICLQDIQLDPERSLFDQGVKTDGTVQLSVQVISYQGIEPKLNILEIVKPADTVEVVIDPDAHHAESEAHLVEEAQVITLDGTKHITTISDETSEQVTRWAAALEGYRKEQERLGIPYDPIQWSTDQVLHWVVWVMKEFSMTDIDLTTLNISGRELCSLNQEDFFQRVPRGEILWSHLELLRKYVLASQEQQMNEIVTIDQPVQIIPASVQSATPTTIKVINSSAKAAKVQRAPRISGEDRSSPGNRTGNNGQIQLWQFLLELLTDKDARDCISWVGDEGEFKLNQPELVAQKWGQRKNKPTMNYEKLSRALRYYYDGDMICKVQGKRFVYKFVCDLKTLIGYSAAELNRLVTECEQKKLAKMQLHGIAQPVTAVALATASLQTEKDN
# Summary of the method: as §1
# [4] = biological target: T4, ERG (Homo sapiens, UniProt P11308 1-479); settings: protein: recombinant; tags: N-terminal GST; dsDNA, one strand shown
# T4 sequence: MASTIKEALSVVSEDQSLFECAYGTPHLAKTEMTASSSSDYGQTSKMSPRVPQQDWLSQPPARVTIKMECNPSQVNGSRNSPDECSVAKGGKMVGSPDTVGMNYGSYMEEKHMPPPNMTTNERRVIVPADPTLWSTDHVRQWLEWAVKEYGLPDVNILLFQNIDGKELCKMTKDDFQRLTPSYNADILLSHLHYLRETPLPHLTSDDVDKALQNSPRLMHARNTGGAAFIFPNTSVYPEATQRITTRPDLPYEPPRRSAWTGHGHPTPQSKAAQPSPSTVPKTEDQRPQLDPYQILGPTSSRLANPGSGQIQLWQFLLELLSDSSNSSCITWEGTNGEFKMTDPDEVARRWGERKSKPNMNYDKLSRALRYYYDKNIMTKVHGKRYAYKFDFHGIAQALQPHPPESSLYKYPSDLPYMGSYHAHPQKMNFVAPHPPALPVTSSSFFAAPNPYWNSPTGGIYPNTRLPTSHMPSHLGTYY
# Summary of the method: as §1
# [5] = biological target: ELF1 (Homo sapiens, UniProt P32519 1-619); settings: protein: recombinant; tags: N-terminal GST; dsDNA, one strand shown
# Chain of ELF1 (P32519 whole entry): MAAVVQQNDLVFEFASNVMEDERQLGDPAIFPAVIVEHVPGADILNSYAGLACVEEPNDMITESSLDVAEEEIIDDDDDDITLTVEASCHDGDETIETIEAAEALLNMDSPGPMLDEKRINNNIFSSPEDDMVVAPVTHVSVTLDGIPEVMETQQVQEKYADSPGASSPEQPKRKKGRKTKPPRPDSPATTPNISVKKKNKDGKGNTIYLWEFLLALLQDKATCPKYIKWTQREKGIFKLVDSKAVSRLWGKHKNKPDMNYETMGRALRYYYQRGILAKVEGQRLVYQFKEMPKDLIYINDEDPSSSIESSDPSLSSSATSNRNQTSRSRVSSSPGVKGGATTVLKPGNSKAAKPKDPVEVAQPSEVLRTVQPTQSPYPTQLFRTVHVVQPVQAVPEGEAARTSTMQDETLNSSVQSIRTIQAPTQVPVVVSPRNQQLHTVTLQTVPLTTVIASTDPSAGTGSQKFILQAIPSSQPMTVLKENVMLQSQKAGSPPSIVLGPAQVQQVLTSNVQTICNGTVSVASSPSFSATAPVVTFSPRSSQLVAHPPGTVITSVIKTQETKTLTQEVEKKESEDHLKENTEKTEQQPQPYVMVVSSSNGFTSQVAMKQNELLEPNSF
# Summary of the method: as §1
# [6] = biological target: T5, EHF (Homo sapiens, UniProt Q9NZC4 1-300); settings: protein: recombinant; tags: N-terminal GST; dsDNA, one strand shown
# T5 sequence: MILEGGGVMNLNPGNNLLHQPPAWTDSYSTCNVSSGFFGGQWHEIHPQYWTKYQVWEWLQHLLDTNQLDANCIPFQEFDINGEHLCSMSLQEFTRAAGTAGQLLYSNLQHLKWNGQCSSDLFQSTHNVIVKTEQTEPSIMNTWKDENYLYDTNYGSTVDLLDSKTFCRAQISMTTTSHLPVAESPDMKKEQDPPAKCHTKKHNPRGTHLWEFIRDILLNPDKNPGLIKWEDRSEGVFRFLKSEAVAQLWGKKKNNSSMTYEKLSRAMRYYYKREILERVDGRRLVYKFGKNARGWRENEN
# Summary of the method: as §1
# [7] = biological target: SPI1 (Homo sapiens, UniProt P17947 1-270); settings: protein: recombinant; tags: N-terminal GST; dsDNA, one strand shown
# Summary of the method: as §1
# [8] = biological target: SPIB (Homo sapiens, UniProt Q01892 1-262); settings: protein: recombinant; tags: N-terminal GST; dsDNA, one strand shown
# Chain of SPIB (Q01892 whole entry): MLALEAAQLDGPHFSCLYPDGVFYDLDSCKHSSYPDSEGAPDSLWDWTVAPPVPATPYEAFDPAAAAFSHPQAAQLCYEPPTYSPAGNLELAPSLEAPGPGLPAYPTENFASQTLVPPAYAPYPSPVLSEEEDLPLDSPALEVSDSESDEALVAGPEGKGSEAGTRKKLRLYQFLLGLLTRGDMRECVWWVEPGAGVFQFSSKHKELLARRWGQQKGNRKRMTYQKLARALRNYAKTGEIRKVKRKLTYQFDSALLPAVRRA
# Summary of the method: as §1
# [9] = biological target: T6, ELK3 (Homo sapiens, UniProt P41970 1-407); settings: protein: recombinant; tags: N-terminal GST; dsDNA, one strand shown
# T6 sequence: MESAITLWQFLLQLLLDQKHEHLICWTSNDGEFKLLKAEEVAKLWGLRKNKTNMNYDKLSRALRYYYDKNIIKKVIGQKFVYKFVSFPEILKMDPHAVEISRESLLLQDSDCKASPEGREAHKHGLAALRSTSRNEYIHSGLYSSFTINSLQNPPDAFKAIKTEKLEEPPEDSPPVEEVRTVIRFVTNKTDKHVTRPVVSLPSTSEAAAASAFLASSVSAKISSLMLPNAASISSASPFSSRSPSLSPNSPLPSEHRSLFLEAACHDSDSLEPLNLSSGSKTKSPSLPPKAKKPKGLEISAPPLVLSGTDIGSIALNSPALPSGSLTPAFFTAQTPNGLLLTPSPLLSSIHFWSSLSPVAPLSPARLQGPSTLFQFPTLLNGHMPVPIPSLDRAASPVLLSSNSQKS
# Summary of the method: as §1
# [10] = biological target: T7, FEV (Homo sapiens, UniProt Q99581 1-238); settings: protein: recombinant; tags: N-terminal GST; dsDNA, one strand shown
# T7 sequence: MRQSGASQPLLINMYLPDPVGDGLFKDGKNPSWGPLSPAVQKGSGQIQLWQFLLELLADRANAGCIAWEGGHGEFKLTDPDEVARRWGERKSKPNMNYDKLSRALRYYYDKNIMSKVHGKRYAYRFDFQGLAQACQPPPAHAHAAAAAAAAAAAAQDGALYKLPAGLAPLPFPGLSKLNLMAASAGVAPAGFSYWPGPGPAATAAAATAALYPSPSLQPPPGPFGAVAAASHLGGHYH
# Summary of the method: as §1
# [11] = biological target: ETV5 (Homo sapiens, UniProt P41161 1-510); settings: protein: recombinant; tags: N-terminal GST; dsDNA, one strand shown
# Chain of ETV5 (P41161 whole entry): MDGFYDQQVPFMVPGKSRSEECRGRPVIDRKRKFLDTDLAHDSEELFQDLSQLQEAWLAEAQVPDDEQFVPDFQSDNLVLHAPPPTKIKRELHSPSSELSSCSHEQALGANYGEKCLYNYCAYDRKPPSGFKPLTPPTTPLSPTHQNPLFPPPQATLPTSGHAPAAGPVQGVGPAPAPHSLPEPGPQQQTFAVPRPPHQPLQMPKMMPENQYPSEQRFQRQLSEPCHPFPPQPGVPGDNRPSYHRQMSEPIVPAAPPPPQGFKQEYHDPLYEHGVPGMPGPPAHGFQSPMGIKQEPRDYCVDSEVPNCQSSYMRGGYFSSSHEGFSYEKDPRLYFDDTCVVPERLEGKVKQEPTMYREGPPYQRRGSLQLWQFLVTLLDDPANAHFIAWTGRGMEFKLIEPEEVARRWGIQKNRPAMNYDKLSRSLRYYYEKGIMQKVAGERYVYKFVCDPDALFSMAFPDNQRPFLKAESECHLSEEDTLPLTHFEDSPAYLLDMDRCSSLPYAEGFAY
# Summary of the method: as §1
# [12] = biological target: HSF1 (Homo sapiens, UniProt Q00613 1-529); settings: protein: recombinant; tags: N-terminal GST; chain copies: 3; dsDNA, one strand shown
# Chain of HSF1 (Q00613 whole entry): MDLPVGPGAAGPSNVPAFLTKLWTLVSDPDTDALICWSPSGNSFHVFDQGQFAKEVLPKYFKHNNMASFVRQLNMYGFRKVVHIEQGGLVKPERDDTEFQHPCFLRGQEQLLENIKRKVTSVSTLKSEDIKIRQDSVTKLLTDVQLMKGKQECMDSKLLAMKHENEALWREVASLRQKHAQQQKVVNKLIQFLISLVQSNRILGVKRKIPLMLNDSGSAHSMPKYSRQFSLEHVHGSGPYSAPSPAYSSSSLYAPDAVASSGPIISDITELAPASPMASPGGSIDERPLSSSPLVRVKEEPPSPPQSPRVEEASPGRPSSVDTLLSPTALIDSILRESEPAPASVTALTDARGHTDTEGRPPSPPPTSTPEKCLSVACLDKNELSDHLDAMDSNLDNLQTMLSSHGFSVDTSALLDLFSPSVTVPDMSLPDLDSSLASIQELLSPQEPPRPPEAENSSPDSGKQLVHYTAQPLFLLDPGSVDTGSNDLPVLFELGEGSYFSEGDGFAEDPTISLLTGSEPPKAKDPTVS
# Summary of the method: as §1
# [13] = biological target: T8, SPIC (Homo sapiens, UniProt Q8N5J4 1-248); settings: protein: recombinant; tags: N-terminal GST; dsDNA, one strand shown
# T8 sequence: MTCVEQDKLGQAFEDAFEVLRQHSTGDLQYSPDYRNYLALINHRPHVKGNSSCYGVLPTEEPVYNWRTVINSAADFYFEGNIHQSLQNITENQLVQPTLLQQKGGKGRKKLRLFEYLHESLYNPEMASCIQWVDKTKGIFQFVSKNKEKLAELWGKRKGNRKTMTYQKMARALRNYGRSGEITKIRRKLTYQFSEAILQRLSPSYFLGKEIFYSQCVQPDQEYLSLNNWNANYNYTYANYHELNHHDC
# Summary of the method: as §1
# [14] = biological target: ELF4 (Homo sapiens, UniProt Q99607 1-663); settings: protein: recombinant; tags: N-terminal GST; dsDNA, one strand shown
# Chain of ELF4 (Q99607 whole entry): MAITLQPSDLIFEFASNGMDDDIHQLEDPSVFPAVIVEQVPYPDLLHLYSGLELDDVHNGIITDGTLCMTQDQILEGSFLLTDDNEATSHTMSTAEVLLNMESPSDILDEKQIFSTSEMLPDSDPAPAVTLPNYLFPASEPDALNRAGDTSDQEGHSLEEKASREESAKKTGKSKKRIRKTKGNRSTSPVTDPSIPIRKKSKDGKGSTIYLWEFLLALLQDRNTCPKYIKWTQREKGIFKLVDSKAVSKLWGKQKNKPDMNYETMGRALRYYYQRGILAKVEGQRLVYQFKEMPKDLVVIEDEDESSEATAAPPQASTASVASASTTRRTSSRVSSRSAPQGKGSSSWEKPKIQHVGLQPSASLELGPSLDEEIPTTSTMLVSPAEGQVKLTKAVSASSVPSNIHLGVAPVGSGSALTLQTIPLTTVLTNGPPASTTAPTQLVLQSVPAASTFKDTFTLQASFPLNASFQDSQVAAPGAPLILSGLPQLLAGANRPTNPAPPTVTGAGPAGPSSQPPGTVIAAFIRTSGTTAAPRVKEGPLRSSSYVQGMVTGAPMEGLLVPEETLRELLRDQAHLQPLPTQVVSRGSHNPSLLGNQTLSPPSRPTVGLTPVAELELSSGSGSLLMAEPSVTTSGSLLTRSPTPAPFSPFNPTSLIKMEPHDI
# Summary of the method: as §1
# [15] = biological target: T9, ELK4 (Homo sapiens, UniProt P28324-2 1-405); settings: protein: recombinant; tags: N-terminal GST; dsDNA, one strand shown
# T9 sequence: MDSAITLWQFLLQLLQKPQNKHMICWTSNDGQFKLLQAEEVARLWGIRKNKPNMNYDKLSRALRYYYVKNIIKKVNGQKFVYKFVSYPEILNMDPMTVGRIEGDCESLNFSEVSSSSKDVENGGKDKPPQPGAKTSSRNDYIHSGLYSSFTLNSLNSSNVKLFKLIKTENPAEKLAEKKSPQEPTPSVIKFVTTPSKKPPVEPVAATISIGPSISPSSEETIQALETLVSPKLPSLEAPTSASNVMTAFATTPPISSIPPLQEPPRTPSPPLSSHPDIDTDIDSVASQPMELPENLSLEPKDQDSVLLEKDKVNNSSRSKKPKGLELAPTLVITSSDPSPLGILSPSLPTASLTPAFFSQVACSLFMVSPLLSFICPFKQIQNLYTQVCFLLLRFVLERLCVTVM
# Summary of the method: as §1
# [16] = biological target: T10, ETV2 (Homo sapiens, UniProt O00321 1-342); settings: protein: recombinant; tags: N-terminal GST; dsDNA, one strand shown
# T10 sequence: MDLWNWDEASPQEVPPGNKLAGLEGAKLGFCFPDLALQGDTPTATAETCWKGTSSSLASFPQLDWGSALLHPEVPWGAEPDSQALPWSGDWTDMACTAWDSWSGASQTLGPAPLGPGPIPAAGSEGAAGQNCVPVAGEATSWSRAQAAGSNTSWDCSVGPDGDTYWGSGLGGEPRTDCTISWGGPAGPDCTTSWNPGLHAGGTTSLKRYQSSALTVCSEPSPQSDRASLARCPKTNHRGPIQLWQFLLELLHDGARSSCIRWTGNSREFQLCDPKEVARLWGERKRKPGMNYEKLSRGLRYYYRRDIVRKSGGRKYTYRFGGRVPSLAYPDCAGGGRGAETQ
# Summary of the method: as §1
# [17] = biological target: T11, ELF3 (Homo sapiens, UniProt P78545 1-371); settings: protein: recombinant; tags: N-terminal GST; dsDNA, one strand shown
# T11 sequence: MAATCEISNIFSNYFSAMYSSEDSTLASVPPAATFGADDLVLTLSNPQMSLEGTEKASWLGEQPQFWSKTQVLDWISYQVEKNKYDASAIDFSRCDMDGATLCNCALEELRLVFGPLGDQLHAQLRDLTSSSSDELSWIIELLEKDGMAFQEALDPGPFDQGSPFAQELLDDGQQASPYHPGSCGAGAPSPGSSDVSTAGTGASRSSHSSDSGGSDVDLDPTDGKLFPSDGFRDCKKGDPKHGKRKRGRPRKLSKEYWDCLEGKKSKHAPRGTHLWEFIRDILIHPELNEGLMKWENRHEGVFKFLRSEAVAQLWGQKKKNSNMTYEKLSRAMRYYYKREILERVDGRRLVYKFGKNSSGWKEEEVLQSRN
# Summary of the method: as §1
# [18] = biological target: CRX (Homo sapiens, UniProt O43186 1-299); settings: protein: recombinant; tags: N-terminal GST; dsDNA, one strand shown
# Chain of CRX (O43186 whole entry): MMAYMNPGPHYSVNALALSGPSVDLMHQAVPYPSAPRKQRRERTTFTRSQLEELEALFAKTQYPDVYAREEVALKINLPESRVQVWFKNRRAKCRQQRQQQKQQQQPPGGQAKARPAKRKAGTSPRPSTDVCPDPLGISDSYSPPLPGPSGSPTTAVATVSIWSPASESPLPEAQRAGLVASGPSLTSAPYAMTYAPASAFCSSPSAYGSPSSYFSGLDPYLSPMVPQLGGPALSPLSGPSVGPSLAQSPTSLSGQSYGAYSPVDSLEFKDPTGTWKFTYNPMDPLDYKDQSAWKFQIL
# Summary of the method: as §1
# [19] = biological target: ETV1 (Homo sapiens, UniProt P50549 1-477); settings: protein: recombinant; tags: N-terminal GST; dsDNA, one strand shown
# Chain of ETV1 (P50549 whole entry): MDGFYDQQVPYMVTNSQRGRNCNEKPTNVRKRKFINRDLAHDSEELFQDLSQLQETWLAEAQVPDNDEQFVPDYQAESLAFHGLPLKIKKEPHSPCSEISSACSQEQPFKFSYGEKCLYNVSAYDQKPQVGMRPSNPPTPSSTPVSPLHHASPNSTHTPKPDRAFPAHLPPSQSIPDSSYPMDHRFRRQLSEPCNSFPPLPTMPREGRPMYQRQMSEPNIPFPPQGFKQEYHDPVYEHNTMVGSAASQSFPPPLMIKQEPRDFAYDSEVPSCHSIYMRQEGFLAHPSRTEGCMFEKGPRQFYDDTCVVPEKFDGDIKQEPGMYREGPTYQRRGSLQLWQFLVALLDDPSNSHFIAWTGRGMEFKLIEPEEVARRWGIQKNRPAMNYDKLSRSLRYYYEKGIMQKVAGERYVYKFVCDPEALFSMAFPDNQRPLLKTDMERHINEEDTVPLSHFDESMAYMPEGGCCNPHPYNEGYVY
# Summary of the method: as §1
sequence,measurement,setting,value
ATCACT,binding signal,[1],"1.19 fold enrichment (6-mer frequency, TF over GST control)"
same,binding signal,[2],"1.16 fold enrichment (6-mer frequency, TF over GST control)"
same,binding signal,[3],"1.19 fold enrichment (6-mer frequency, TF over GST control)"
same,binding signal,[4],"1.28 fold enrichment (6-mer frequency, TF over GST control)"
same,binding signal,[5],"1.34 fold enrichment (6-mer frequency, TF over GST control)"
same,binding signal,[6],"1.15 fold enrichment (6-mer frequency, TF over GST control)"
same,binding signal,[7],"1.32 fold enrichment (6-mer frequency, TF over GST control)"
same,binding signal,[8],"1.38 fold enrichment (6-mer frequency, TF over GST control)"
same,binding signal,[9],"1.18 fold enrichment (6-mer frequency, TF over GST control)"
same,binding signal,[10],"1.25 fold enrichment (6-mer frequency, TF over GST control)"
same,binding signal,[11],"1.2 fold enrichment (6-mer frequency, TF over GST control)"
same,binding signal,[12],"1.14 fold enrichment (6-mer frequency, TF over GST control)"
same,binding signal,[13],"1.34 fold enrichment (6-mer frequency, TF over GST control)"
same,binding signal,[14],"1.23 fold enrichment (6-mer frequency, TF over GST control)"
same,binding signal,[15],"1.45 fold enrichment (6-mer frequency, TF over GST control)"
same,binding signal,[16],"1.29 fold enrichment (6-mer frequency, TF over GST control)"
same,binding signal,[17],"1.35 fold enrichment (6-mer frequency, TF over GST control)"
same,binding signal,[18],"1.29 fold enrichment (6-mer frequency, TF over GST control)"
same,binding signal,[19],"1.2 fold enrichment (6-mer frequency, TF over GST control)"
